Drawing on PubChem BioAssay (NCI), this text covers growth for 11 compounds.

The panel holds about 83,000 compounds, 20% with a hit somewhere; the sample as a whole holds those more often.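 48-hour exposure, single concentration, 96-well plates; percent growth endpoint where 0 means no net growth. Active: below 10.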 Values without a mark were called inactive. The source made the active and inactive calls.

Among the test systems are SK-MEL-2 melanoma; EKVX NSCLC; UO-31 renal; TK-10 renal; ACHN renal; CAKI-1 renal; A498 renal; CCRF-CEM leukemia; MOLT-4 leukemia.
What all share (test): NCI-60 one-dose screen, 48 h (100 = growth as untreated, 0 = no growth, -100 = all killed)
Common to all, as to details: 10 µM

With `COC(=O)[C@]12CC[C@@H](C)[C@H](C)[C@@H]1C1=CC[C@@H]3[C@@]4(C)CC(=O)[C@H](O)[C@@]5(C)COC(=C45)C[C@@]3(C)[C@]1(C)CC2`, the growth in the experiment on SK-MEL-2 melanoma is -74.1% (active); in the experiment on EKVX NSCLC, -55.5% (active); in the experiment on UO-31 renal, -87.5% (active); with TK-10 renal, -76.5% (active); with ACHN renal, -83.8% (active); in the experiment with CAKI-1 renal it was -36.9% (active). The growth in the experiment on A498 renal was -84.1% (active); in the experiment with CCRF-CEM leukemia, -40.1% (active); with MOLT-4 leukemia, -54.9% (active).

Take `C=C1C(=O)O[C@H]2[C@H]1CC/C(COC(=O)OCCCCCOC(=O)OC/C1=C/CC[C@@]3(C)O[C@H]3[C@H]3OC(=O)C(=C)[C@@H]3CC1)=C\CC[C@@]1(C)O[C@@H]21`: the growth was -30% (active) in the experiment with SK-MEL-2 melanoma; -4.3% (active) in the experiment on EKVX NSCLC; -54.9% (active) in the experiment with UO-31 renal; -87.6% (active) in the experiment with TK-10 renal; -65.7% (active) with ACHN renal; -68.5% (active) in the experiment with CAKI-1 renal. The growth in the experiment on A498 renal was -34.2% (active); with CCRF-CEM leukemia it was 1.79% (active); in the experiment on MOLT-4 leukemia, -7.49% (active).

Turning to `Cc1ccc2c3c(cccc13)-c1ccccc1C2=O`, the growth in the experiment on SK-MEL-2 melanoma is 97.2%; in the experiment on EKVX NSCLC, 67.8%; in the experiment with UO-31 renal, 75.2%; in the experiment on TK-10 renal it was 94%; in the experiment with ACHN renal, 96.8%; with CAKI-1 renal it was 89%. The growth is 78.2% with A498 renal, 83.5% in the experiment on CCRF-CEM leukemia and 87.4% with MOLT-4 leukemia.

On to `C[C@H](NC(=O)[C@@H]1CSSC[C@@H](NC(=O)Cc2nc3ccccc3cc2O)C(=O)NCC(=O)N1C)c1ccccc1`, for which the growth was 82.3% in the experiment with SK-MEL-2 melanoma; 99.5% with EKVX NSCLC; 92% in the experiment with UO-31 renal; 109% in the experiment on TK-10 renal; 96.8% with ACHN renal; 99.7% in the experiment with CAKI-1 renal. Moreover, the growth in the experiment on A498 renal is 120%; in the experiment with CCRF-CEM leukemia, 20.1%; in the experiment with MOLT-4 leukemia it was -17.2% (active).

In the case of `CCCCn1c(=O)[nH]c2c(c1=O)C(c1ccc(Cl)cc1)c1c([nH]c(=O)n(CCCC)c1=O)N2`, the growth in the experiment on SK-MEL-2 melanoma was 108%; in the experiment with EKVX NSCLC, 99.9%; in the experiment on UO-31 renal, 94.9%; with TK-10 renal, 91.3%; with ACHN renal, 105%; in the experiment on CAKI-1 renal, 95.6%. For the same compound, the values for the growth with A498 renal, with CCRF-CEM leukemia and in the experiment on MOLT-4 leukemia were 103%, 108% and 104%, respectively.

With `O=[N+]([O-])c1ccc(Br)o1`, the growth is 94.4% in the experiment with SK-MEL-2 melanoma; 101% in the experiment on EKVX NSCLC; 90% in the experiment with UO-31 renal; 96.4% with TK-10 renal; 100% with ACHN renal; 98.3% with CAKI-1 renal. In addition, the figures for the growth in the experiment on A498 renal, in the experiment with CCRF-CEM leukemia and with MOLT-4 leukemia were 102%, 114% and 106%, respectively.

Take `CCCc1ccnc(NS(=O)(=O)c2ccc(N)cc2)n1`: the growth in the experiment on SK-MEL-2 melanoma was 97.7%; in the experiment on EKVX NSCLC it was 58.5%; in the experiment with UO-31 renal it was 86.5%; in the experiment on TK-10 renal, 93.4%; in the experiment on ACHN renal it was 112%; with CAKI-1 renal, 103%. The growth is 79.2% in the experiment on A498 renal, 46.4% in the experiment with CCRF-CEM leukemia and 81.9% with MOLT-4 leukemia.

Consider `NC(=O)c1ccc(Br)o1`, for which the growth in the experiment with SK-MEL-2 melanoma is 100%; in the experiment with EKVX NSCLC, 104%; in the experiment with UO-31 renal, 93.2%; in the experiment on TK-10 renal, 90.8%; in the experiment on ACHN renal, 103%; in the experiment on CAKI-1 renal, 102%. Also, the figures for the growth in the experiment with A498 renal, with CCRF-CEM leukemia and in the experiment with MOLT-4 leukemia were 108%, 119% and 109%, respectively.

Turning to `O=C(N/N=C\c1cc(Cl)ccc1O)c1ccncc1`, the growth was 96.9% in the experiment on SK-MEL-2 melanoma; 83.2% in the experiment with EKVX NSCLC; 41.6% in the experiment with UO-31 renal; 66.3% in the experiment with TK-10 renal; 27.7% in the experiment with ACHN renal; 49.2% in the experiment on CAKI-1 renal. In addition, the values for the growth in the experiment with A498 renal, in the experiment with CCRF-CEM leukemia and in the experiment on MOLT-4 leukemia were 104%, 11.3% and 15.9%, respectively.

`COc1ccc2oc(=O)cc(C3c4ccc([nH]4)C(c4cc(=O)oc5ccc(OC)cc45)c4ccc([nH]4)C(c4cc(=O)oc5ccc(OC)cc45)c4ccc([nH]4)C(c4cc(=O)oc5ccc(OC)cc45)c4ccc3[nH]4)c2c1` (centres undefined): the growth was 1.72% (active) in the experiment with SK-MEL-2 melanoma; 27.8% in the experiment on EKVX NSCLC; -44.9% (active) in the experiment on UO-31 renal; -32.1% (active) in the experiment on TK-10 renal; 1.03% (active) in the experiment with ACHN renal; -22.1% (active) in the experiment on CAKI-1 renal. The values for the growth with A498 renal, in the experiment on CCRF-CEM leukemia and in the experiment with MOLT-4 leukemia were -17.4% (active), 0.0782% (active) and -8.61% (active), respectively.

Regarding `COc1cc(C2=Nc3c/c(=C\c4c(O)[nH]c5ccc(Cl)cc45)ccc3=N2)cc(OC)c1OC`, the growth in the experiment with SK-MEL-2 melanoma is 31.1%; with EKVX NSCLC it was 77.7%; in the experiment on UO-31 renal, 35.5%; with TK-10 renal it was 35%; in the experiment with ACHN renal, 73.2%; with CAKI-1 renal, 50.4%. Moreover, the growth was 93.4% with A498 renal, 8.61% (active) in the experiment with CCRF-CEM leukemia and 10.3% in the experiment with MOLT-4 leukemia.
